Only some compounds are listed: those with a hit (about 2.9% of all), similar ones and a draw of the others.
KDM5B inh: Primary screen for KDM5B Histone Demethylases FDH-coupled qHTS | Potency, µM (doses to about 57.7 µM), hits mostly inhibitors | Lysine-specific demethylase 5B (Homo sapiens), Q9UGL1 | KDM5B demethylase, FDH-coupled NADH fluorescence (FDH is formaldehyde dehydrogenase) | hit rate 2.6% among 220,000 | AID 1347165, 2019; further: potency means the concentration at half of the fitted maximal effect; 0% is about no effect; nearly all actives have a fitted effect of over 70% in size
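Inhibition is measured as reduced NADH fluorescence generation from FDH coupling to formaldehyde release. Truncated KDM5BΔAP at 200 nM final acts on H3K4me3 peptide (12.5 µM in substrate mix) in pH 7.5 HEPES buffer with Tween-20, 30 min, room temperature.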
SNCA viab count: GF-AFC viability counterscreen for inhibitors of alpha-synuclein gene (SNCA) expression. Potency, µM (top dose mostly 57.1 µM), for inactives: at the top dose activity change, negative = cytotoxicity, actives largely listed as cytotoxic. HEK-293-SNCA-luc viability, GF-AFC fluorescence, 24 h. hit rate 0.12% among 150,000;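 further: potency means the concentration at half of the fitted maximal effect; 0% = DMSO-treated cells and -100% = medium-only wells without cells; nearly all actives have a fitted effect of over 30% in size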
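Cytotoxicity counterscreen: after 24 h compound treatment of genome-edited SNCA-luciferase HEK-293 cells, live-cell protease substrate GF-AFC read by fluorescence after 30 min; activity scaled between DMSO (0%) and medium-only (-100%), curves Hill-fitted.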
SNCA expr inhib: Primary qHTS assay for inhibitors of alpha-synuclein gene (SNCA) expression; HEK-293 SNCA-luciferase knock-in, luminescence, 24 h; hit rate 0.17% among 140,000; Potency, µM (series often up to 57.2 µM), for inactives: at the top dose activity change, negative = inhibition, most hits filed as inhibitors;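 further: potency means the concentration at half of the fitted maximal effect; plate controls were DMSO cells for no effect and cell-free wells for full effect; nearly all actives have a fitted effect of over 45% in size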
IP6K1 inh: Primary qHTS assay for small molecule inhibitors of Inositol hexaphosphate kinase 1 (IP6K1). IP6K1 kinase, ADP-Glo luminescence, 2 h; active compounds read low. Inositol hexakisphosphate kinase 1 (Homo sapiens), Q92551. activity change, % (series mostly up to about 58 µM). hit rate 0.81% among 140,000; in the data active means activity change below about -25%; further: on the % scale 0 is the no-effect control and ±100 the full control effect
Target sequence (Q92551 whole entry, looked up): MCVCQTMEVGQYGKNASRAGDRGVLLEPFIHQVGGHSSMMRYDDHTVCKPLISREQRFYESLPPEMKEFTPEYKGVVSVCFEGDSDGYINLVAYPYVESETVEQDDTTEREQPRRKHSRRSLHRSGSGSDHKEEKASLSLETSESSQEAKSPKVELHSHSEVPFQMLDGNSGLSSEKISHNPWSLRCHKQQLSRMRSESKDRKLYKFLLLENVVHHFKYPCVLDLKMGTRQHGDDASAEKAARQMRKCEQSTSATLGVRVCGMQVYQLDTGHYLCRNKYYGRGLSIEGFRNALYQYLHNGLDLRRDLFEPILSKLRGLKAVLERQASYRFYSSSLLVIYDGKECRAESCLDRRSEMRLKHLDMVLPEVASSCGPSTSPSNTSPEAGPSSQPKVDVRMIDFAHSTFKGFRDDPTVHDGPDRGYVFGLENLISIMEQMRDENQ
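ADP-Glo luminescence measures ADP made by human IP6K1 during a 2 h RT reaction with ATP/IP6 (mix at 1.3 mM/130 uM); top library doses 57.5 and 19.1 uM final.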
* marks the source's active call; other numbers are inactive results; i = inactive; ? = inconclusive; . = no result given; [ ] = dose if it differs, or a comment. Unless noted, the call rests on the fitted dose curve; in most records, active means well fitted curve in the direction sought with a large enough effect; inconclusive means small, poorly fitted or top-dose-only effect, or another doubt; inactive means no such curve, though single readings can be large; an effect the other way counts as inactive or inconclusive.

SMILES | KDM5B inh | SNCA viab count | SNCA expr inhib | IP6K1 inh
Cc1noc(C)c1-c1cnc(Nc2cccc(C(F)(F)F)c2)c2c1CCO2 | 35µM* | -19%[87.6 µM] | 1%[87.6 µM] | -14
Cc1ccccc1C(=O)N1CCCC2(C1)Nc1cccnc1NC2=NC1CCCC1 (centres undefined) | 16µM* | -19% | 1% | 10
O=C(Cc1c[nH]c2ncc(-c3ccccc3)cc12)N1CC[S+](=O)([O-])CC1 | 35µM* | 0%[87.6 µM] | 15%[87.6 µM] | -13
CN1CCC(N[C@H]2[C@H](O)[C@H](O)C[C@@H]2c2ccc(N3CCOCC3)nc2)CC1 | 32µM* | 8%[87.6 µM] | 15%[87.6 µM] | 1
COc1cc(F)ccc1-c1cc(-c2c(C)noc2C)cc2c1C(=O)N(C)C2 | 32µM* | -6%[87.6 µM] | 40%[87.6 µM] | 5
CC(=O)N/C(=C/c1ccccc1)C(=O)OC(C)C(=O)NC(C)c1ccc(Cl)cc1Cl (centres undefined) | i | . | . | .
COCCCNC(=O)c1cc2c(=O)[nH]c(-c3ccccc3)cn2n1 | 25µM* | -19% | 0% | 4
COc1cccc(F)c1-c1ncc2c(n1)OCCN(CC1CC1)C2=O | 28µM* | -16%[87.6 µM] | 9%[87.6 µM] | 2
Cc1ccc(-c2cc(N3CCCN(C(=O)c4cccc(N(C)C)c4)CC3)n[nH]2)cc1C | ? | 18µM* | -27% | -10
Cc1ccn2c(=O)cc(CSc3ccc4ccccc4n3)nc2c1 | i | . | . | .
Cc1ccc(NC(=O)CC2CCCCN(Cc3ccccc3)C2=O)cc1 (centres undefined) | . | -17% | -9% | 12
COCCNc1ncnc2c1CN(C1CCCC1)C(=O)CN2C | ? | -4% | -1% | 13
COc1ccc(NC(=O)c2ccc3c(c2)NC(C)(CNc2ccccc2)CO3)cn1 (centres undefined) | i | -28%[87.6 µM] | ? | 5
COc1ccc(-c2nc(C)nc3c2CN(C(=O)c2cccc(Cl)c2)CC3)cc1 | . | -24% | 15% | -5
O=C(N[C@@H]1CN(c2ncccn2)C[C@H]1CO)c1cccc(Cl)c1 | ? | ? | 19% | 6
O=C(Nc1ccccc1)c1nc2c(o1)CCN(Cc1ccc(O)cc1)CC2 | i | -2%[87.6 µM] | -22%[87.6 µM] | 17
O=C(CSc1nc2ccncc2[nH]1)Nc1ccccc1C(F)(F)F | i | -3% | 0% | -20
CCOc1ccc(-c2cc3c(=O)n(CCNC(=O)c4ccccc4OC)ccn3n2)cc1 | 32µM* | ? | ? | -2
COc1ccc(C(=O)NCc2nnc3c(-c4nc(C)no4)cccn23)cc1 | 25µM* | -12% | -2% | 30
CCN1CCN(CCNC(=O)CCC[C@@H]2[C@H]3CCCN4CCC[C@@H](CN2C(C)=O)[C@@H]34)CC1 | i | 9% | -16% | 0
COC1CCN(c2ccc(-c3nc(COc4ccccc4)no3)cn2)CC1 | 28µM* | -7% | 138% | 10
COc1cccc(-c2noc(NCc3cccc(Cl)c3)n2)c1OC | i | -1% | 37% | 3
O=C(NC1CCN(c2nccc(Nc3ccccc3Cl)n2)CC1)c1ccccc1 | . | -10% | -14% | -9
O=C1NCCCC[C@@H]1Nc1ccc(-c2nc(COc3ccccc3)no2)cn1 | 28µM* | 3% | 16% | 3
COCCNC(=O)c1ccc2c(c1)N(C)C(CC(=O)N1CCCOCC1)CO2 (centres undefined) | 32µM* | -3% | 3% | 4
SMILES | KDM5B inh | SNCA viab count | SNCA expr inhib | IP6K1 inh
CC(NC(C)C1CC2CCC1C2)C(=O)N(C)Cc1cccc(F)c1 (centres undefined) | i | . | . | .
CCOCCOC(=O)c1nc2ccccc2nc1Nc1ccc(Cl)cc1 | i | . | . | .
OC(CC#CCN1CCCC1)(c1ccccc1)c1ccc(-c2ccccc2)cc1 (centres undefined) | i | . | . | .
OCCOCCn1cnc(-c2ccccc2)c1-c1ccc(-n2cccn2)cc1 | 32µM* | ? | 4% | 29
COCCNC(=O)c1nc(-c2c(C)cccc2C)c2ccccn12 | 35µM* | 7%[87.6 µM] | -19%[87.6 µM] | 9
c1cc2nc(-c3ccsc3)[nH]c2cn1 | ? | 2%[87.6 µM] | 22%[87.6 µM] | 3
CCc1ccccc1-n1nc(-c2c(C)nc3scc(CC(=O)NCc4ccco4)n3c2=O)cc1C | 28µM* | 1% | -15% | 6
CC1=C[C@@H](CNC(=O)C2CC2)[C@H](C(C)C)C[C@H]1Cc1nnc(-c2ccccc2F)o1 | i | ? | ? | 19
CC(C)(C)OC(=O)N1CCC(NC(=O)c2nc(-c3ccccc3)c3ccccn23)CC1 | 79µM* | 1% | 92% | -15
COc1ccccc1-c1[nH]nc2ncc(-c3cccc(O)c3)nc12 | 35µM* | -24%[87.6 µM] | -6%[87.6 µM] | -5
N#Cc1nccnc1N1CCN(C2CCC3(CCNCC3)CC2)CC1 | 22µM* | -25% | 6% | 12
Cc1cc(NC(=O)[C@@H]2CCCN2S(=O)(=O)c2ccc(OC(C)C)cc2)no1 | i | . | . | .
CCOC(=O)c1ccc(N2C(=O)c3n[nH]c(-c4cccs4)c3C2c2ccc(Cl)cc2Cl)cc1 (centres undefined) | i | 22µM* | ? | -11
C=CCn1c(SCC(=O)OCc2ccccc2)nc2c1c(=O)[nH]c(=O)n2C | i | . | . | .
CCn1cnnc1-c1nn(C)c2c1CN(C(=O)CCC1CCCC1)CC2 | 22µM* | 6% | -20% | -11
O=C(c1ccc(N2CC3CC(C2)[C@H]2CCCC(=O)N2C3)nc1)N1CCN(c2ncccn2)CC1 (some centres undefined) | ? | -5% | 19% | 7
Cn1ncc2c(C(=O)NCc3ccc(C(F)(F)F)cc3)cc(-c3ccc(F)cc3)nc21 | . | . | . | -6
COc1ccc(CNC(=O)NOCc2ccccc2)cc1OC | i | . | . | .
C=CCNC(=O)[C@@H]1Cc2cn(Cc3c(C)noc3C)c3cccc(c23)[C@H](CC(C)C)N1 | 28µM* | -2%[87.6 µM] | -6%[87.6 µM] | -3
COc1ccc(CN2CCOc3nc(-c4ccc(O)c(F)c4)ncc3C2=O)cc1 | 32µM* | 4%[87.6 µM] | -20%[87.6 µM] | 9
O=C(NCc1nnc2c(-c3nc(C4CC4)no3)cccn12)C1CC1 | 22µM* | 2% | 0% | 3
COc1cc(N2C(=O)CSC23C(=O)N(C)c2ccccc23)cc(OC)c1OC (centres undefined) | i | -1% | 2% | 6
O=C(C1CCCN(c2nc3ncccc3o2)C1)N1CCN(c2ncccn2)CC1 (centres undefined) | 25µM* | -2% | 28% | 6
CN(C)C1(CNC(=O)C2CCN(C(=O)c3ccc(F)cc3)CC2)CCCCCC1 | i | . | . | .
COc1ccc(Cl)cc1C(=O)NCc1nnc2ccc(-c3ccc(Cl)cc3)nn12 | i | -7% | -24% | 11
COc1ccc(Cl)cc1NC(=O)C(=O)c1c[nH]c2ccccc12 | i | . | . | .
Cn1cc(-c2cc(=O)c3ccnc(NCc4ccc(F)cc4)c3o2)cn1 | 32µM* | 2%[87.6 µM] | -28%[87.6 µM] | -15
CCCOCCNC(=O)c1c(C)noc1-c1cccs1 | 25µM* | 6% | 11% | -9
COc1ccc(-c2nn(-c3ccccc3)cc2CN2CCC(F)CC2)c(F)c1 | ? | ? | -3% | -12

Assay outcomes deposited in PubChem BioAssay by National Center for Advancing Translational Sciences (NCATS).
